# Reference: PubChem BioAssay (NCI)
# About 79,000 compounds went through this panel and 15% of them were active in at least one assay; those are over-represented in the sample as a whole. Values without a mark were called inactive. Activity calls are given as the source filed them. Cut-off read from the data, not from the text of the source: active = growth inhibition above about 70%; inactive = the rest.
# Experiments:
# [1] = NCI Yeast Anticancer Drug Screen. Data for the rad52 strain (AID 147);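 note: 0% = growth of vehicle-treated control cultures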; conditions: S. cerevisiae rad52 mutant growth inhibition, stronger effect = higher value
# Procedure, shortened: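 Vehicle-treated cultures served as the reference for growth inhibition of compound-exposed yeast bearing a DNA repair mutation.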
# [2] = NCI Yeast Anticancer Drug Screen. Data for the wt1 strain (AID 149);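 note: 0% = growth of vehicle-treated wt1 cultures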; conditions: S. cerevisiae wt1 strain (SPY 50644) growth inhibition, stronger effect = higher value
# Procedure, shortened: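 The wt1 strain was treated with compounds, and growth was compared with vehicle-treated cultures to give inhibition.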
# [3] = NCI Yeast Anticancer Drug Screen. Data for the rad50EPP+ strain (AID 151);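 note: 0% = growth of vehicle-treated control cultures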; conditions: S. cerevisiae rad50 mutant strain, stronger effect = higher value
# Procedure, shortened: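 In this screen, rad50EPP+ yeast were exposed to compounds. Growth inhibition was scored against vehicle-treated controls.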
# [4] = NCI Yeast Anticancer Drug Screen. Data for the mgt1 strain (AID 153); conditions: S. cerevisiae mgt1 mutant growth inhibition, stronger effect = higher value
# Procedure, shortened: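 mgt1 strain exposed; growth vs vehicle control recorded as inhibition.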
# [5] = NCI Yeast Anticancer Drug Screen. Data for the rad50 strain (AID 155);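 note: 0% = growth of vehicle-only cultures of the same strain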; conditions: S. cerevisiae rad50 strain growth inhibition, stronger effect = higher value
# Procedure, shortened: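 Cells are treated with compound, grown, and their growth is then scored against vehicle-only cultures of the same repair-deficient yeast strain.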
# [6] = NCI Yeast Anticancer Drug Screen. Data for the mec2-1 strain (AID 157); conditions: S. cerevisiae mec2-1 strain, stronger effect = higher value
# Procedure, shortened: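 Vehicle-treated cultures served as reference for growth inhibition of compound-exposed mec2-1 yeast.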
# [7] = NCI Yeast Anticancer Drug Screen. Data for the sgs1 mgt1 strain (AID 161);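 note: 0% = growth of cultures given vehicle only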; conditions: S. cerevisiae sgs1 mgt1 strain, stronger effect = higher value
# Procedure, shortened: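 Inhibition of yeast growth, normalised to vehicle-treated controls, is reported for a strain bearing genetic alterations in DNA damage repair.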
# [8] = NCI Yeast Anticancer Drug Screen. Data for the CLN2oe strain (AID 163);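 note: 0% = growth of vehicle-only control cultures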; conditions: S. cerevisiae CLN2oe strain, stronger effect = higher value
# Procedure, shortened: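 Inhibition relative to vehicle-treated yeast is reported. Cells: strain with genetic alteration in cell-cycle control, grown with compound.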
# [9] = NCI Yeast Anticancer Drug Screen. Data for the cln2 rad14 strain (AID 165);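 note: 0% = growth equal to vehicle treated cultures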; conditions: S. cerevisiae cln2 rad14 strain, stronger effect = higher value
# Procedure, shortened: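 Each compound was tested on cln2 rad14 yeast. Inhibition of growth was calculated against vehicle-exposed controls.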
# [10] = NCI Yeast Anticancer Drug Screen. Data for the bub3 strain (AID 167); conditions: S. cerevisiae bub3 mutant strain, stronger effect = higher value
# Procedure, shortened: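 Part of a panel of yeast mutants defective in DNA damage repair or cell cycle regulation. Each strain is grown with compound, and inhibition is calculated relative to solvent-treated cultures.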
# [11] = NCI Yeast Anticancer Drug Screen. Data for the wt2 strain (AID 169);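 note: 0% = growth of vehicle-treated yeast cultures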; conditions: S. cerevisiae wt2 strain growth inhibition, stronger effect = higher value
# Procedure, shortened: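 Inhibition of yeast growth was determined after compound treatment, normalised to controls receiving only vehicle.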
# [12] = NCI Yeast Anticancer Drug Screen. Data for the mlh1 strain (AID 171);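 note: 0% = growth of vehicle-treated control cultures of the same strain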; conditions: S. cerevisiae mlh1 strain growth inhibition, stronger effect = higher value
# Procedure, shortened: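 Vehicle-normalised growth inhibition of a repair- or checkpoint-altered yeast strain following compound treatment.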
# [13] = NCI Yeast Anticancer Drug Screen. Data for the sgs1 strain (AID 173);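 note: 0% = growth of vehicle-only control cultures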; conditions: S. cerevisiae sgs1 mutant, stronger effect = higher value
# Procedure, shortened: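 Screen format: yeast with repair or checkpoint alterations, compound exposure, growth read relative to vehicle.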
# [14] = NCI Yeast Anticancer Drug Screen. Data for the mlh1 rad18 strain (AID 175); conditions: S. cerevisiae mlh1 rad18 strain growth inhibition, stronger effect = higher value
# Procedure, shortened: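 Vehicle-treated cultures served as the reference for growth inhibition in a yeast strain carrying DNA damage repair alterations exposed to each compound.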
# [15] = NCI Yeast Anticancer Drug Screen. Data for the rad18 strain (AID 177); conditions: S. cerevisiae rad18 mutant growth inhibition, stronger effect = higher value
# Procedure, shortened: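 Test articles were incubated with altered yeast defective in DNA damage repair. Results are given as inhibition of growth versus vehicle.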
# [16] = at 5.0 µM (retest, dose inferred, filed as 0.5)
# [17] = at 50.0 µM (retest, dose inferred, filed as 5.0)
smiles,measurement,setting,value
CN(C)C[C@H]1CC[C@@H](CN(C)C)C1=O,growth inhibition,[1]; at 1.2 µM,17%
same,growth inhibition,[1]; at 3.7 µM,24%
same,growth inhibition,[1]; at 11.0 µM,27%
same,growth inhibition,[1]; at 33.0 µM,39%
same,growth inhibition,[1]; at 100.0 µM,66%
same,growth inhibition,[2]; at 1.2 µM,24%
same,growth inhibition,[2]; at 3.7 µM,25%
same,growth inhibition,[2]; at 11.0 µM,25%
same,growth inhibition,[2]; at 33.0 µM,14%
same,growth inhibition,[2]; at 100.0 µM,47%
same,growth inhibition,[3]; at 1.2 µM,16%
same,growth inhibition,[3]; at 3.7 µM,12%
same,growth inhibition,[3]; at 11.0 µM,27%
same,growth inhibition,[3]; at 33.0 µM,50%
same,growth inhibition,[3]; at 100.0 µM,84% (active)
same,growth inhibition,[4]; at 1.2 µM,16%
same,growth inhibition,[4]; at 3.7 µM,20%
same,growth inhibition,[4]; at 11.0 µM,25%
same,growth inhibition,[4]; at 33.0 µM,30%
same,growth inhibition,[4]; at 100.0 µM,43%
same,growth inhibition,[5]; at 1.2 µM,11%
same,growth inhibition,[5]; at 3.7 µM,31%
same,growth inhibition,[5]; [16],5%
same,growth inhibition,[5]; at 11.0 µM,22%
same,growth inhibition,[5]; at 33.0 µM,37%
same,growth inhibition,[5]; [17],36%
same,growth inhibition,[5]; at 50.0 µM,70%
same,growth inhibition,[5]; at 100.0 µM,78% (active)
same,growth inhibition,[6]; at 1.2 µM,13%
same,growth inhibition,[6]; at 3.7 µM,20%
same,growth inhibition,[6]; [16],9%
same,growth inhibition,[6]; at 11.0 µM,16%
same,growth inhibition,[6]; at 33.0 µM,28%
same,growth inhibition,[6]; [17],83% (active)
same,growth inhibition,[6]; at 50.0 µM,57.3%
same,growth inhibition,[6]; at 100.0 µM,49%
same,growth inhibition,[7]; [16],1%
same,growth inhibition,[7]; [17],18%
same,growth inhibition,[7]; at 50.0 µM,38.4%
same,growth inhibition,[8]; at 1.2 µM,-4%
same,growth inhibition,[8]; at 3.7 µM,0%
same,growth inhibition,[8]; at 11.0 µM,9%
same,growth inhibition,[8]; at 33.0 µM,29%
same,growth inhibition,[8]; at 100.0 µM,64%
same,growth inhibition,[9]; [16],20%
same,growth inhibition,[9]; [17],14%
same,growth inhibition,[9]; at 50.0 µM,23.9%
same,growth inhibition,[10]; at 1.2 µM,17%
same,growth inhibition,[10]; at 3.7 µM,12%
same,growth inhibition,[10]; [16],9%
same,growth inhibition,[10]; at 11.0 µM,19%
same,growth inhibition,[10]; at 33.0 µM,29%
same,growth inhibition,[10]; [17],47%
same,growth inhibition,[10]; at 50.0 µM,34.5%
same,growth inhibition,[10]; at 100.0 µM,63%
same,growth inhibition,[11]; at 1.2 µM,-46%
same,growth inhibition,[11]; at 3.7 µM,-45%
same,growth inhibition,[11]; at 11.0 µM,-40%
same,growth inhibition,[11]; at 33.0 µM,7%
same,growth inhibition,[11]; at 100.0 µM,99% (active)
same,growth inhibition,[12]; at 1.2 µM,18%
same,growth inhibition,[12]; at 3.7 µM,32%
same,growth inhibition,[12]; at 11.0 µM,24%
same,growth inhibition,[12]; at 33.0 µM,36%
same,growth inhibition,[12]; at 100.0 µM,29%
same,growth inhibition,[13]; at 1.2 µM,15%
same,growth inhibition,[13]; at 3.7 µM,26%
same,growth inhibition,[13]; at 11.0 µM,30%
same,growth inhibition,[13]; at 33.0 µM,44%
same,growth inhibition,[13]; at 100.0 µM,81% (active)
same,growth inhibition,[14]; [16],7%
same,growth inhibition,[14]; [17],54%
same,growth inhibition,[14]; at 50.0 µM,75% (active)
same,growth inhibition,[15]; at 1.2 µM,21%
same,growth inhibition,[15]; at 3.7 µM,21%
same,growth inhibition,[15]; at 11.0 µM,22%
same,growth inhibition,[15]; at 33.0 µM,36%
same,growth inhibition,[15]; at 100.0 µM,87% (active)
